Compound activity (PubChem BioAssay)
DAX1 inh-1 – NR0B1 (DAX1) inhibition; P51843; inhibition, % at 6.75 µM; actives 0.99% (n = 340,000); HEK293 Gal4-DAX1 luciferase reporter, luminescence;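 active means inhibition above the mean over all tested compounds plus 3 SD, cut at about 4.2% in these data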;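 further: 0% = DAX1-transfected cells with DMSO and 100% = empty-vector control cells with DMSO; inhibition shows as a rise in luminescence from relieved DAX1 repression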
ssDAF12 agonist – S. stercoralis DAF-12 activation, primary screen; actives 1% (n = 370,000); HEK293 ssDAF-12/GRIP1 lit1-tk-luc reporter, luminescence; % of 3 µM dafachronic acid response; activation, % at 6.8 µM; AID 652126;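 active means activation above the mean over all tested compounds plus 3 SD, cut at about 0.9% in these data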;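 further: 0% = DMSO-only wells and 100% = 3 µM delta7-dafachronic acid wells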
DAX1 inh-2 – blocks DAX1 repression of SF-1 activated StAR promoter | HEK293T StAR-luciferase reporter, SF-1/DAX-1 repression relief | inhibition, % at 6.8 µM | actives 1.1% (n = 370,000);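 active means inhibition above the mean over all tested compounds plus 3 SD, cut at about 3.6% in these data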;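 further: 0% = DAX-1 cells with DMSO and 100% = cells lacking DAX-1 with DMSO; higher inhibition means more luminescence from relief of DAX-1 repression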
hcDAF12 agonist – H. contortus DAF-12 activation, primary screen | HEK293 hcDAF-12 lit1-tk-luc reporter, luminescence; 0% DMSO, 100% Δ7-dafachronic acid | activation, % at 6.8 µM | actives 1.4% (n = 370,000);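 active means activation above the mean of all tested compounds plus 3 SD, cut at about 5.5% in these data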;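 further: 100% = response to 3 µM Δ7-dafachronic acid high control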
hgDAF12 agonist – agonists of H. glycines DAF-12 nuclear receptor; HEK293 GAL4-hgDAF12 UAS-luciferase reporter, agonist luminescence; normalized to butyrate control; activation, % at 6.8 µM; actives 1.8% (n = 370,000);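 active means activation above a cutoff set at the mean of all screened compounds plus 3 SD, cut at about 10% in these data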;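 further: 0% = DMSO wells and 100% = sodium butyrate wells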
LXRb hcDAF ctr – activates human LXR-beta, counter-screen for hcDAF-12 agonists; shares compounds with hcDAF12 agonist; HEK293 Gal4-LXR tk-luc reporter, luminescence, 24 h; normalized: DMSO 0%, positive control 100%; activation, % at 6.8 µM; 3,400 tested, under 10 active; AID 743027;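 active means mean percent activation of the reporter above a cutoff set as the average over tested compounds plus their standard deviation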
Target sequence (P55055 whole entry, looked up, the tested form may be a part): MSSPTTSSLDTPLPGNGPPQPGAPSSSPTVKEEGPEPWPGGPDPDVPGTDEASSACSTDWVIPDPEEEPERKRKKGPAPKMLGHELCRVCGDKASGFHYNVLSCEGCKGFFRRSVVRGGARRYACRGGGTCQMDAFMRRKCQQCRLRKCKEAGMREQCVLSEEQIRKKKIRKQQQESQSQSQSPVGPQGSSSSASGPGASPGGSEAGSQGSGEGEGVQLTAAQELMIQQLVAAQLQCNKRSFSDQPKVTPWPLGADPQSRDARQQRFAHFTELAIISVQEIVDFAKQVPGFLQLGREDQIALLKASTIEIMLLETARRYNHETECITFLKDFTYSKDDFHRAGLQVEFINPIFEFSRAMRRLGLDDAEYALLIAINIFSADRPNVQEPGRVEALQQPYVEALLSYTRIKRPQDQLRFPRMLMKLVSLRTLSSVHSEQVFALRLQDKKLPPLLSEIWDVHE
hcDAF12 ag – hcDAF-12 agonism, confirmation assay. shares compounds with hcDAF12 agonist. HEK293 hcDAF-12 lit1-tk-luc reporter, luminescence; % of Δ7-dafachronic acid response. activation, % at 6.8 µM. actives 61% (n = 3,400);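 active means mean activation across triplicate tests above the threshold derived from the earlier primary screen, cut at about 5.5% in these data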;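 further: 0% = DMSO only wells and 100% = 3 µM Δ7-dafachronic acid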
hgDAF12 ag – hgDAF-12 agonism, confirmation assay; activation, % at 6.8 µM; actives 80% (n = 3,300); HEK293 GAL4-hgDAF12 luciferase reporter, agonist mode; percent of butyrate response; shares compounds with hgDAF12 agonist;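 active means mean activation over triplicate wells above the hit cutoff derived from the earlier primary screen, cut at about 11% in these data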;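 further: 0% = DMSO low control and 100% = 2 mM sodium butyrate high control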
LXRb DAF12 ctr – activates human LXR-beta, counter-screen for DAF-12 agonists. shares compounds with hgDAF12 agonist. HEK293 Gal4-LXR luciferase reporter, 24 h. 3,300 tested, under 10 active. AID 743051. activation, % at 6.8 µM;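 active means mean activation of the triplicate above a set limit carried over from the primary screen, none filed active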
The depositor's hits bear a star; x = not tested or not shown. A selection: hits, their analogues and other compounds. The true share with any hit is near 4.1%.

SMILES	DAX1 inh-1	ssDAF12 agonist	DAX1 inh-2	hcDAF12 agonist	hgDAF12 agonist	LXRb hcDAF ctr	hcDAF12 ag	hgDAF12 ag	LXRb DAF12 ctr
CCN(C(=O)CSc1ncccc1C(=O)Oc1cccc([N+](=O)[O-])c1)c1cccc(C)c1	0	-1	0	-3	-3	x	x	x	x
COc1ccc(-c2cc(=O)oc3cc(O)ccc23)cc1	0	-1	0	-1	4	x	x	x	x
CCCCCc1c(C)nc(SCC(=O)O)[nH]c1=O	1	-1	1	-1	0	x	x	x	x
Fc1ccc(-c2csc(Nc3ccccn3)n2)cc1	3	4.3*	2	21*	20*	2	16*	26*	1
Cc1cc(OCc2nc3ccccc3s2)ccc1N	3	2.0*	2	13*	14*	1	14*	19*	1
Nc1nc(Nc2ccccc2)nc2ccccc12	0	1.7*	3.6*	9.9*	15*	1	5	16*	1
COC(=O)C[C@H]1CC[C@@H]2[C@@H](COc3ccc(NC(=O)Nc4ccccc4OC)cc3C(=O)N2C)O1	x	-1	0	-3	0	x	x	x	x
O=C(NN/C(=N/S(=O)(=O)c1ccc(Cl)cc1)c1ccccc1)c1cccc(Cl)c1	1	1.2*	2	8.8*	16*	1	7.6*	18*	1
Cc1cc(C)nc(NC(=S)Nc2cccc(F)c2)c1	3	-1	0	0	5	x	x	x	x
O=C(CCc1ccccc1)N[C@H]1[C@@H](OC(=O)C2CC2)CCC[C@@]12C(=O)N(Cc1ccccc1)c1ccccc12	x	-1	-1	-2	-4	x	x	x	x
COC(=O)Cc1ccc(OC2(C)CCN(Cc3ccc(-c4ccccn4)cc3)C2)cc1 (stereo unspecified)	x	-1	-1	2	1	x	x	x	x
O=C(/C=C\c1ccccc1)Nc1nccs1	1	0	3	8.4*	20*	2	5	20*	1
COc1ccc(-c2csc(Nc3cccc(C)n3)n2)cc1C	2	0	2	6.7*	14*	1	6.0*	17*	1
O=C(NC1CCCC1)C1CCN(C(=O)c2ccc(Cl)cc2)CC1	4	-1	0	-1	1	x	x	x	x
Cc1ccc(NC(=O)c2ccc(Cl)cc2Cl)cc1O	7.7*	1.9*	3	9.6*	17*	1	6.2*	15*	1
CC1CC(NS(=O)(=O)c2cccs2)CC(C)(C)C1 (stereo unspecified)	0	-1	1	-3	-1	x	x	x	x
Cc1csc(NC(=O)/C=C/c2ccco2)n1	0	-1	2	6.6*	14*	1	3	13*	1
O=C(Nc1nccs1)c1sc2ccccc2c1Cl	-1	3.0*	3	15*	18*	2	16*	17*	1
O=C(Nc1cccc(Cl)c1)c1cnn2cccnc12	2	0	3	7.7*	17*	1	7.5*	14*	1
O=C(O)/C=C\C(=O)Nc1ccccc1C#Cc1ccc(Br)cc1	3	2.1*	3.8*	16*	22*	0	1	16*	1
Cc1ccc(Cc2nc3ccccc3n2C(CCc2ccccc2)c2nc3ccccc3[nH]2)cc1 (stereo unspecified)	x	-1	3	0	2	x	x	x	x
CCCCn1c(N)c(N(CC)C(=O)c2ccco2)c(=O)[nH]c1=O	0	-1	2	0	1	x	x	x	x
Oc1cccc2ccc(/C=C/c3cccs3)nc12	4	2.3*	2	17*	20*	1	12*	20*	1
Cc1ccc(Nc2nc(-c3ccc(F)cc3)cs2)nc1	6.4*	2.7*	2	18*	14*	1	11*	18*	1
O=[N+]([O-])c1cccc(-c2csc(Nc3ccccc3)n2)c1	2	0.9*	0	6.8*	14*	1	8.0*	17*	0
SMILES	DAX1 inh-1	ssDAF12 agonist	DAX1 inh-2	hcDAF12 agonist	hgDAF12 agonist	LXRb hcDAF ctr	hcDAF12 ag	hgDAF12 ag	LXRb DAF12 ctr
Cc1ccc(N/C=C/C(=O)c2ccccc2)cc1Br	2	3.4*	3.8*	16*	19*	2	16*	25*	1
COC(=O)c1cc(C)ccc1OCc1ccc([N+](=O)[O-])cc1	2	0	0	-1	1	x	x	x	x
COc1ccc(OC)c(/C=C/C(=O)Nc2ccc3c(c2)CCC3)c1	-1	-1	0	-4	4	x	x	x	x
O=c1[nH]c(/C=C/c2ccc(Br)cc2)nc2ccccc12	3	-1	1	1	6	x	x	x	x
NC(=O)C1CCN(c2ncc(Br)s2)CC1	x	-1	x	1	1	x	x	x	x
CCOC(=O)[C@@]12CCC3=C1N(CCC3)C(=O)[C@H](CC(=O)NCCC(C)C)C2	x	-1	-2	-2	0	x	x	x	x
Cc1[nH]c2ccccc2c1N=Nc1cccc(C(=O)O)c1	2	2.9*	4.2*	12*	14*	1	7.6*	19*	1
O=c1c(-c2cc3ccccc3o2)[n+]([O-])c2ccccc2n1OCc1ccccn1	4	2.2*	4.3*	15*	18*	1	9.7*	21*	1
CCN1CCN(CCn2c(=S)[nH]c3ccccc3c2=O)CC1	0	-1	0	-2	1	x	x	x	x
CCCCCCCCN1C(=O)[C@@H](CC(=O)NCc2cccs2)C[C@@]2(C(=O)OC)C1=C[C@H](C(C)C)O[C@@H]2C1CC1	x	-1	-1	0	5	x	x	x	x
CN(Cc1ccccc1)S(=O)(=O)c1cccc(C(=O)OCc2cccc([N+](=O)[O-])c2)c1	x	-1	0	-1	7	x	x	x	x
CCc1ccc(-c2cc(C(=O)O)c3ccccc3n2)s1	-1	1.1*	2	11*	17*	1	9.1*	14*	1
COc1ccc(NC(=O)N2CCc3ccccc3C2)cc1OC	1	-1	-1	-1	2	x	x	x	x
O=C(Nc1ccc(-c2cn3ccsc3n2)cc1)C1CCCC1	1	0	3	3	16*	x	x	18*	1
O=C(Nc1ccccn1)c1ccc2ccccc2n1	1	3.7*	4	19*	17*	2	22*	18*	1
O=C(Nc1ccccc1O)c1csc2c1CCCC2	2	1	2	7.4*	16*	1	10*	13*	0
